# PubChem BioAssay AID463173 (ICCB-Longwood Screening Facility, Harvard Medical School, 2010)
# Among all 52,000 compounds or so, about 4,300 (8.3%) were called active. Cut-off read from the data, not from the text of the source: active = survival mostly below about 52% (no sharp cut-off); inactive = mostly above about 56%. What follows is part of a selection rich in actives, with near analogues and random picks from the rest.
# System: DeltatarO mutant
# Experiment: growth inhibition of S. aureus wild type versus tarO mutant, primary screen, teichoic acid synthesis inhibitors, RN4220, OD600 (AID 463173)
# Details: OD600, 18 h, stronger effect = lower value, screened at 18.75 µg/mL (by protocol)
row,Structure (SMILES),survival
1,Cc1ccsc1CN(C(=O)COc1cccc(C)c1C)C1CCS(=O)(=O)C1 (configuration not stated),82% (inactive)
2,COc1ccc(Nc2nc(N)c3cc(OC)c(OC)cc3n2)cc1,87% (inactive)
3,Cc1nc2c3cccnc3nn2c(C)c1CCC(=O)NCc1ccccc1,110% (inactive)
4,O=C(Nc1ccc(F)cc1F)c1cc(S(=O)(=O)N2CCCCC2)c[nH]1,83% (inactive)
5,CCOC(=O)c1ccccc1NC(=O)N1CCOc2ccc(Cl)cc21,99% (inactive)
6,CN(C1CCCCC1)C(c1ccc(F)cc1)c1nnnn1C1CCCCC1 (configuration not stated),83% (inactive)
7,Cc1ccc(NC(=O)Cn2nc(C(F)(F)F)c3c2CCCC3)cc1,120% (inactive)
8,O=C(Nc1ccc(OC(F)(F)F)cc1)NC1COc2ccccc2C1 (configuration not stated),0% (active)
9,CCOC(=O)c1[nH]c2ccccc2c1NC(=O)c1cc(OC)cc(OC)c1,48% (active)
10,Cc1cc(N2CCC(C)CC2)nc2ccc(NC(=O)Cc3c(F)cccc3Cl)cc12,56% (inactive)
11,COc1cccc(-c2nnc(SCC(=O)N3c4ccccc4Sc4ccccc43)o2)c1,35% (active)
12,CC(=O)c1cccc(Nc2nc(-c3cccc(C)c3)nc3ccccc23)c1,4% (active)
13,COC(=O)NCC(c1cccnc1)N1CCN(c2ccc(F)cc2)CC1 (configuration not stated),83% (inactive)
14,COc1ccc(OC)c(NC(=O)C2=C(C)C(=O)OC23CCN(C(C)C)CC3)c1,32% (active)
15,COC(=O)c1ccc(Cn2nnc3sc4c(c3c2=O)CCC(C)C4)cc1 (configuration not stated),79% (inactive)
16,COc1ccc2c(Sc3ccccc3)c(C(=O)NCCCN3CCCCC3)[nH]c2c1,54% (inactive)
17,Nc1nc(N)c(S(=O)(=O)c2ccccc2)c(Nc2ccc(Br)cc2)n1,44% (active)
18,COc1ccc(Br)cc1S(=O)(=O)Nc1cc(-c2cn3ccccc3n2)ccc1C,43% (active)
19,CCN1CCN(c2nnc(-n3cccc3C(=O)NCc3ccccc3OC)s2)CC1,46% (active)
20,CCC(=O)N=c1sc2ccccc2n1-c1ccccc1,71% (inactive)
21,Cc1c(C(=O)N(C)C)sc2c1c(=O)n(-c1ccc(Cl)c(Cl)c1)c(=O)n2CC(=O)Nc1ccc(Br)cc1F,144% (inactive)
22,COc1nc(-c2ccccc2)ccc1-c1noc(-c2ccccc2Br)n1,-1% (active)
23,CCCc1cc(=O)[nH]c(Nc2cc(Cl)ccc2OC)n1,68% (inactive)
24,Cc1ccccc1C1CC(=O)Nc2ccc3ccccc3c21 (configuration not stated),93% (inactive)
25,CC(=O)N1CCc2cc(CNS(=O)(=O)c3ccc(Cl)s3)ccc21,70% (inactive)
26,COc1ccc(OC)c(NC(=O)C2CCN(S(=O)(=O)c3ccc(C)cc3)CC2)c1,50% (inactive)

row,Structure (SMILES),survival
1,Cc1ccc(-n2ncc3c(Nc4ccc(Oc5ccccc5)cc4)ncnc32)cc1,68% (inactive)
2,Cc1nc2nc(NC(=O)C(C)(C)C)[nH]n2c(=O)c1Cc1ccccc1,112% (inactive)
3,COc1cccc(NC(=O)c2sc3nc(C)c(C(=O)Nc4ccc(C)cc4C)c(-c4cccs4)c3c2N)c1,122% (inactive)
4,CCS(=O)(=O)c1ncc(Cl)c(C(=O)Nc2c(C(=O)c3ccc(C)cc3)oc3ccccc23)n1,50% (active)
5,Cc1ccccc1Cn1c(SCc2ccc(C(=O)NCCc3ccccc3)cc2)nc2ccncc21,82% (inactive)
6,Cc1ccc2[nH]c(=O)c(CN(C(=O)c3cccc(Cl)c3)C(C)(C)C)cc2c1,94% (inactive)
7,COc1ccc(-c2cc(C(=O)NCCc3ccccc3)c3cc(C(C)C)ccc3n2)cc1,76% (inactive)
8,COc1ccc(NC(=O)C2CCN(S(=O)(=O)c3c(C)noc3/C=C/c3cccs3)CC2)cc1,90% (inactive)
9,O=C(Nc1cccc(-c2nc3ncccc3o2)c1)c1ccc(-c2cccc(Cl)c2Cl)o1,79% (inactive)
10,CCCc1nnc(NC(=O)c2cc(=O)c3ccccc3o2)s1,63% (inactive)
11,CCS(=O)(=O)c1ncc(N(Cc2cccc(F)c2)Cc2ccco2)c(C(=O)Nc2ccccc2Cl)n1,64% (inactive)
12,CCN(c1ccccc1)c1nnc(NC(=O)Nc2ccc(Br)c(C)c2)s1,89% (inactive)
13,Cn1ccnc1SCC(=O)Nc1cc(Cl)ccc1Cl,68% (inactive)
14,COc1ccc(NC(=O)c2cc(S(=O)(=O)N3CCCCCC3)cn2C)c(OC)c1,80% (inactive)
15,Cc1ccc(-n2c(=O)c3c(c4cc(C)ccc4n3C)n(CC(=O)Nc3c(C)cccc3C)c2=O)cc1,123% (inactive)
16,COc1ccc2c(c1)N(C)/C(=C1/SC(=O)N(c3ccccc3)C1=O)S2,94% (inactive)
17,CCCCN1C(=O)c2[nH]nc(-c3ccccc3O)c2C1c1cccc(OCc2ccccc2)c1 (configuration not stated),18% (active)
18,CC(=O)Nc1ccc2nc3c(=O)[nH]c(=O)[nH]c3nc2c1,72% (inactive)
19,CC(=O)Nc1nc(SCc2ccccc2Cl)n[nH]1,91% (inactive)
20,Cc1ccc(-n2nnnc2CNC(=O)C(C)(C)C)cc1C,46% (active)
21,Cc1nn(CCC(=O)NCc2ccc(N(C)C)cc2)c(=O)c2nn(-c3ccccc3)c(C)c12,95% (inactive)
22,Cc1ccc(Cl)cc1NC(=O)CN1C(=O)CSc2ccc(S(=O)(=O)N3CCCC3)cc21,97% (inactive)
23,O=C1CCCN1c1ccc(S(=O)(=O)N2CCCCC2)cc1,93% (inactive)
24,CCOC(=O)c1cc(-c2ccc(OC)cc2)nn1Cc1ccccc1,66% (inactive)
25,CCc1ccc(S(=O)(=O)NCCc2csc3nc(-c4ccccc4)nn23)s1,109% (inactive)
26,CCc1ccc(NC(=O)c2ccc(CNS(=O)(=O)c3ccc4c(c3)C(C)(C)C(=O)N4C)cc2)cc1,64% (inactive)
